Results filed as inconclusive are left out. Entries that show only a call come without a potency. Active and inactive are the calls of the source. Calls come from the whole dose curve; as a rule, active = well fitted cell-killing curve with a large enough effect; inconclusive = small, poorly fitted or top-dose-only effect, or effect the other way; inactive = flat fitted curve, though single readings scatter.

We go through 17 molecules from PubChem BioAssay AID1224862 (National Center for Advancing Translational Sciences (NCATS), 2016).

This experiment in a line: Compound cytotoxicity measured by an ATP content assay as a counter-screen for lead compounds in human astrocytoma cell line (SNB-19). The following applies: SNB-19 astrocytoma viability, ATP luminescence; series mostly up to 46.1 µM. The method in brief:
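Cell viability was measured as ATP content by luminescence in SNB-19 astrocytoma cells in RPMI 1640 with 10% FBS. Compounds were incubated for set times such as 6, 24 or 72 h, and cytotoxicity was expressed as percent inhibition.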
On to `CC(C)(C)OC(=O)CN(Cc1ccc(Cl)cc1)Cc1ccc([N+](=O)[O-])s1`, for which the Potency entry was “inactive”. In the case of `COc1cc2nc(-c3ccc(N4CCN(C)CC4)cc3)nc(NCCN3CCOCC3)c2cc1OC` it was “inactive”; in that of `CCCC(=O)OC[C@@H](OC(=O)CCC)[C@@H](OC(=O)CCC)[C@H](Cn1c2nc(=O)[nH]c(=O)c-2nc2cc(C)c(C)cc21)OC(=O)CCC`, “inactive”.

For `O=C1C(Cl)=C(NCCN2CCOCC2)C(=O)c2ncccc21`, the Potency was 6.15 µM (active). The same measure for `NC(N)=NN=C(/C=C/c1ccc([N+](=O)[O-])o1)/C=C/c1ccc([N+](=O)[O-])o1`: 17.3 µM (active); for `Nc1nc2ccc([N+](=O)[O-])cc2s1`: “inactive”; for `O=c1[nH]nc(Sc2ncc([N+](=O)[O-])s2)n1-c1ccc2c(c1)OCCO2`: 4.89 µM (active). The same measure for `O[C@@H](COc1cccc2ncccc12)CN1CCN(C2c3ccccc3[C@@H]3[C@H](c4ccccc42)C3(F)F)CC1` (some centres not stated): “inactive”; for `NC(=O)c1cccc2[nH]c(-c3ccc([C@H]4CCCN4)cc3F)nc12`: 5.48 µM (active).

Take `O=C(OCc1ccccc1)c1ccc(O)cc1`: the Potency entry is “inactive”. In the case of `O=c1cc(-c2ccccc2)oc2cc(O)c(O)c(O)c12` it was “inactive”. In the case of `O=C1C[C@@H](c2ccc(O)cc2)Oc2cc(O)cc(O)c21` it was “inactive”. In the case of `Cc1ccc(O)c(-n2nc3ccccc3n2)c1` it was “inactive”.

On to `CC(C(=O)O)c1ccc2c(c1)[nH]c1ccc(Cl)cc12` (configuration not stated), for which the Potency entry was “inactive”. In the case of `COc1ccc(CC2=NN3C([C@@H](CCc4ccccc4)[C@@H](C)O)=NC(C)C3C(=O)N2)cc1OC` (some centres not stated) it was “inactive”. In the case of `CC=CC[C@@H](C)C(=O)[C@H]1C(=O)N[C@@H](C(C)C)C(=O)N(C)CC(=O)N(C)[C@@H](CC(C)C)C(=O)N[C@@H](C(C)C)C(=O)N(C)[C@@H](CC(C)C)C(=O)N[C@@H](C)C(=O)N[C@H](C)C(=O)N(C)[C@@H](CC(C)C)C(=O)N(C)[C@@H](CC(C)C)C(=O)N(C)[C@@H](C(C)C)C(=O)N1C` it was “inactive”; in that of `CC1=C(CO)C(=O)O[C@@H]([C@@H](C)[C@H]2CC[C@H]3[C@@H]4C[C@H]5O[C@]56[C@@H](O)C=CC(=O)[C@]6(C)[C@@H]4CC[C@]23C)C1`, “inactive”.
